PubChem BioAssay (NCATS)
Active and inactive are the calls of the source. Calls follow the shape of the full dose curve.

Assay: qHTS drug screen for cell cycle checkpoint inhibitors in PARPi-resistant BRCA-mutant ovarian cancer cell lines. (AID 1963452)
Settings: PEO1/OlaR viability, CellTiter-Glo luminescence, 96 h, stronger effect = lower value
Text: Women's Malignancies Branch, Center for Cancer Research (CCR),
National Cancer Institute (NCI), National Institutes of Health (NIH), Bethesda, MD
Poly (ADP-ribose) polymerase inhibitors (PARPis) have changed the treatment paradigm in breast cancer gene (BRCA) - mutant high-grade serous ovarian carcinoma (HGSC). However, most patients eventually develop resistance to PARPis, highlighting an unmet need for improved therapeutic strategies. Using high-throughput drug screens, we identified ataxia telangiectasia and rad3-related protein/checkpoint kinase 1 (CHK1) pathway inhibitors as cytotoxic and further validated the activity of the CHK1 inhibitor (CHK1i) prexasertib in PARPi-sensitive and -resistant BRCA-mutant HGSC cells and xenograft mouse models. CHK1i monotherapy induced DNA damage, apoptosis, and tumor size reduction. We then conducted a phase 2 study (NCT02203513) of prexasertib in patients with BRCA-mutant HGSC. The treatment was well tolerated but yielded an objective response rate of 6% (1 of 17; one partial response) in patients with previous PARPi treatment. […] BRCA reversion mutation in previously PARPi-treated BRCA-mutant patients was not associated with resistance to CHK1i.
Among others, 1082 oncology drugs, both approved and investigational, were prioritized based on their status in clinical trial development. […] Drugs with average Z-AUC values less than -1.0 in all three cell lines were classified as "hits" resulting in 151 oncology drug hits. The screen also confirmed cross-resistance between olaparib and other PARPis (rucaparib, niraparib, and talazoparib) in PARPi-resistant PEO1/OlaR and PEO4.
[1] G. L. Lin, K. M. Wilson, M. Ceribelli, B. Z. Stanton, P. J. Woo, S. Kreimer, E. Y. Qin, X. Zhang, J. Lennon, S. Nagaraja, P. J. Morris, M. Quezada, S. M. Gillespie, D. Y. Duveau, A. M. Michalowski, P. Shinn, R. Guha, M. Ferrer, C. Klumpp-Thomas, S. Michael, C. McKnight, P. Minhas, Z. Itkin, E. H. Raabe, L. Chen, R. Ghanem, A. C. Geraghty, L. Ni, K. I. Andreasson, N. A. Vitanza, K. E.Warren, C. J. Thomas, M. Monje, Therapeutic strategies for diffuse midline glioma from high-throughput combination drug screening. Sci. Transl. Med. 11, (2019).
[2] T. M. Yamamoto, A. McMellen, Z. L. Watson, J. Aguilera, R. Ferguson, E. Nurmemmedov, T. Thakar, G. L. Moldovan, H. Kim, D. M. Cittelly, A. M. Joglar, E. P. Brennecke, H. Wilson, K. Behbakht, M. J. Sikora, B. G. Bitler, Activation of Wnt signaling promotes olaparib resistant ovarian cancer. Mol. Carcinog. 58, 1770 - 1782 (2019).
PROTOCOL TABLE (as described by Inglese J, Shamu CE and Guy RK. 2007)
SEQUENCE No. (e.g., 1, 2, 3, etc.); […] (e.g., Cells, Incubation, Reagent, etc.); VALUE; DESCRIPTION.
1; Compounds; 20nL; 1536-well white tissue culture-treated plates.
2; Cells; 5 uL; PEO1, PEO4, and PEO1/OlaR cells at 600 cells per well.
3; Incubation; 96 hr; 37C, 95% humidity, 5% CO2.
4; Reagent; 3 uL; CellTiter-Glo (Promega).
5; Incubation; 15 min; room temperature.
6; Detection; Luminescence, PHERAstar (BMG Labtech) plate reader.
NOTES (numbers refer to Sequence numbers above)
1. MIPE 5.0 compounds were acoustically dispensed by Echo Acoustic Liquid Handler (Beckman Coulter Life Sciences). Each compound was plated at an 11-point concentration range with 1:3 dilution. Bortezomib, a proteasome inhibitor (final concentration, 20 uM), was used as a positive.
2. PEO1, PEO4, and PEO1/OlaR were trypsinized and dispensed in 5 uLof growth medium using a Multidrop Combi dispenser at a density of 600 cells per well to allow compounds to be present during the exponential growth phase.
3. Plates were incubated for 96 hours at standard incubator conditions and covered by a stainless steel gasketed lid to prevent evaporation.
4. Three microliters of CellTiter-Glo (Promega) were added to each well.
5. Plates were incubated at room temperature for 15 min with a stainless-steel lid in place.
6. Luminescence readings were taken using PHERAstar (BMG Labtech). […]

[1] = measured here: PEO1 parental Z-AUC

| SMILES | Z-AUC | Z-AUC [1] | Z-AUC (measured here: PEO4 Z-AUC) |
| --- | --- | --- | --- |
| COc1ccc(S(=O)(=O)Nc2cc(-c3csc(C#N)c3)ccc2C)cc1 | -0.571 (inactive) | -1.63 | -1.47 |
| CC1=C(c2ccc(O)cc2)[C@H](c2ccc(OCCN3CCCCC3)cc2)Oc2cc(O)ccc21 | 0.716 (inactive) | 0.402 | -0.752 |
| C=CC(=O)N[C@H]1CN(c2nc(Nc3cn(C)nc3OC)c3ncn(C)c3n2)C[C@@H]1F | 0.581 (inactive) | 0.0382 | 0.231 |
| CC(=O)O/N=C1/C(c2c(O)[nH]c3cc(Br)ccc23)=Nc2ccccc21 | -1.48 (inactive) | 0.461 | -0.699 |
| O=C(NO)c1cnc(NC2(c3ccccc3)CC2)nc1 | -0.236 (inactive) | 0.229 | 0.185 |
| Cc1cc(Nc2ncnc3ccc(NC4=NC(C)(C)CO4)cc23)ccc1Oc1ccn2ncnc2c1 | -0.395 (inactive) | -0.0434 | -0.29 |
| COc1ccccc1C(=O)Nc1cc2c(cc1N1CCNC[C@H]1C)n(C)c(=O)n2C | -0.6 (inactive) | -0.159 | 0.121 |
| N#Cc1c(N)nc(N)nc1N[C@H](c1nc2c(F)ccc(Cl)c2c(=O)n1-c1cccnc1)C1CC1 | -1.77 (inactive) | -0.776 | -0.121 |
| N#Cc1ccc(Cn2cncc2CN2CCN(c3cccc(Cl)c3)C(=O)C2)cc1 | -0.462 (inactive) | -0.168 | -0.142 |
| Cc1ncc(NC(=O)c2cccc(C(F)(F)F)c2)cc1-c1cnc(OC2CCOCC2)c(N2CCOCC2)c1 | -1.52 (inactive) | -1.38 | -1.33 |
| O=C(CCCCCCNC(=O)c1cnc(N(c2ccccc2)c2ccccc2Cl)nc1)NO | 0.102 (inactive) | -0.152 | -0.286 |
| O=c1c(-c2ccc(O)cc2)coc2cc(O[C@@H]3O[C@H](CO)[C@@H](O)[C@H](O)[C@H]3O)ccc12 | 1.43 (inactive) | 1.29 | 1.57 |
| CC[C@@H]1[C@H](F)C(=O)N[C@@H]1COc1nccc2cc(C(N)=O)c(OC)cc12 | -0.948 (inactive) | -0.251 | 0.0982 |
| CCC(=O)NC[C@H](Cc1ccc(OCCc2nc(-c3ccccc3)oc2C)cc1)N/C(C)=C\C(=O)c1ccc(C(F)(F)F)cc1 | 0.763 (inactive) | 0.398 | 0.423 |
